Compound activity as filed in PubChem.
In the library only some 4.7% were active in any assay of this set; here they are far more common.
PABP FP inh: blocks human PABP binding to poly(A) RNA | AID 2014 | hit rate 1% among 290,000 | inhibition, % at 35 µM | fluorescence polarization;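 also: calls also rest on retests at 20 µM and on dose response follow-up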
Target sequence (P11940 whole entry, looked up): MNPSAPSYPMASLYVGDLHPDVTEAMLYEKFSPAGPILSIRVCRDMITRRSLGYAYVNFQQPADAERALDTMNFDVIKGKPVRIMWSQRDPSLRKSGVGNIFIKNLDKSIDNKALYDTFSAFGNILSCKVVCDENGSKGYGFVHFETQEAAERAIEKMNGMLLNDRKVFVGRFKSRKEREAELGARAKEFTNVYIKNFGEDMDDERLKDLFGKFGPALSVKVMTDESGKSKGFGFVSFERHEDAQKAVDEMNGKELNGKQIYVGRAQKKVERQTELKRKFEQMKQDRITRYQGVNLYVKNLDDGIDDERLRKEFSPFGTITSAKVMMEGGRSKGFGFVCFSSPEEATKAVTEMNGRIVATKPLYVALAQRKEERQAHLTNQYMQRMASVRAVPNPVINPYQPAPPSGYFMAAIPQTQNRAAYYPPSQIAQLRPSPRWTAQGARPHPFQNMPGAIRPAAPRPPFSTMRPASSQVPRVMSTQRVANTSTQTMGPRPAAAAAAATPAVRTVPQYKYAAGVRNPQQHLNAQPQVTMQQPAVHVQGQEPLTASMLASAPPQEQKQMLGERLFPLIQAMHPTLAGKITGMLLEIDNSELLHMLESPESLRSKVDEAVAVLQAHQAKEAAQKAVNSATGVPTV
eIF4H inh: inhibitors of RNA binding by human eIF4H | eIF4H fluorescence polarization binding assay | inhibition, % at 35 µM | hit rate 0.94% among 290,000 | AID 2012;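 also: calls also rest on retests at 20 µM and on dose response follow-up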
PABP1 MLLE inh: inhibitors of microRNA-mediated deadenylation, human PABP1 MLLE binding; hit rate 0.36% among 360,000; inhibition, % at 20 µM; P11940; AID 588489; GST-MLLE / FITC-PAM2 fluorescence polarization; in the data active = inhibition above about 35%, passing the limit was not always enough;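 also: plate controls were DMSO wells with GST-MLLE for no effect and wells lacking GST-MLLE protein for full effect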
ALR inh: human ALR oxidase inhibition via reduced H2O2; purified ALR, DTT oxidation, H2O2 HRP-luminol luminescence; inhibition, % (test concentration not listed); hit rate 3.8% among 290,000; AID 485317;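 active = mean replicate inhibition above about 79%, with every replicate also reaching it, limit read from the data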
Efflux pump mplx: blocks antifungal efflux pumps in multiplex yeast assay; S. cerevisiae Candida pump triplex, Nile Red efflux; inhibition, % at 10 µM; hit rate 0.44% among 330,000;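 active = plate passing quality check with inhibition over a set limit, or well fluorescence over plate mean plus 4 SD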;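 also: Nile Red retained in pooled yeast measured as flow cytometry median fluorescence; 0% = buffer negative control and 100% = Enniatin B positive control; higher means more Nile Red kept so more efflux inhibition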
SUMO HTRF inh: inhibitors of human SUMOylation (UBC9). hit rate 0.36% among 290,000. HTRF SUMOylation assay, SAE1/SAE2 + UBC9, in vitro. inhibition, % at 35 µM; in the data active = inhibition above about 50%, passing the limit was not always enough
* = called active by the depositor; ? = inconclusive; . = not tested or not shown; + = active, no number. Unless noted, no rule for the calls is given here.

SMILES	PABP FP inh	eIF4H inh	PABP1 MLLE inh	ALR inh	Efflux pump mplx	SUMO HTRF inh
COc1ccc(CN2CCC[C@]3(N[C@H](c4ccccc4)[C@@H]4C(=O)N(C)C(=O)[C@@H]43)C2=O)cc1	.	.	8	.	.	.
CCc1nnc(NC(=O)CSc2ccc(-c3cccs3)nn2)s1	+	?	32	-1	0	7
Cc1cc(/N=C/C=C2\N(C)c3ccccc3C2(C)C)n(CCC#N)n1	3	0	3	99*	0	3
O=C(CSc1ccccc1F)NC(=O)NC1CCCC1	.	.	10	.	.	.
Cc1cc(=O)c(C(=O)O)c(C)n1-c1ccccc1	.	.	-8	.	.	.
O=C(CSc1ccc(S(=O)(=O)N2CCOCC2)cn1)Nc1ccc(F)c(F)c1	.	.	15	.	0	.
Cc1ccc(-c2nc(CSCC(=O)NCc3cccnc3)c(C)o2)cc1	4	3	-8	99*	0	0
Cc1ccc(CNC(=O)C(=O)NCC2CCCN2S(=O)(=O)c2cc(C)ccc2C)cc1 (stereo unspecified)	.	.	7	5	0	.
COc1ccc(C(=O)N2CCCC(Nc3ccc(F)cc3)C2)cc1F (stereo unspecified)	0	-19	7	65	0	3
Cc1ccc(C(=O)C2CC2)cc1C	.	.	4	.	.	.
O=C1c2ccccc2C(=O)N1Cc1ccc2c(c1)OCO2	-1	-7	-5	.	0	2
COc1cc2c(cc1NC(=O)Nc1ccc(C)cc1)oc1ccccc12	6	-5	3	-11	0	5
CCN(CC)c1ccc(/C=N/NC(=O)CC(C)C)cc1	-1	2	-1	99*	0	9
CCc1nnc(NC(=O)c2cc(Cl)ccn2)s1	12	45	-4	39	1	-24
OC(CNCc1cccnc1)COc1ccc2ccccc2c1 (stereo unspecified)	-16	-8	-5	-30	0	8
CCOc1ccc(CC(=O)N2CCN=C2SCc2ccc([N+](=O)[O-])cc2)cc1	68*	+	3	99*	0	12
N=c1c(S(=O)(=O)c2ccc(Br)cc2)cc2c(=O)n3ccccc3nc2n1Cc1ccco1	64*	96*	-31	12	0	.
CN(C(=O)CN1C(=O)/C(=C/c2ccccc2Cl)SC1=S)C1CCS(=O)(=O)C1 (stereo unspecified)	10	-4	41*	17	0	-9
Cc1ccc(Nc2nc3ccccc3s2)c(C)c1	-6	-2	6	-13	0	-11
N#Cc1ccc(C(=O)N2CCCC(c3cc(C(=O)NCc4cccnc4)no3)C2)cc1 (stereo unspecified)	.	.	14	.	.	.
COc1ccc(-c2csc(NC(=S)NC(=O)/C=C/c3ccco3)n2)cc1OC	10*	89*	25	-21	0	54
Cc1ccc(S(=O)(=O)C(C#N)c2nc3ccccc3nc2N2CCCCC2)cc1 (stereo unspecified)	?	?	.	.	.	83*
NS(=O)(=O)c1ccc(NC(=O)COC(=O)Cn2cnc3ccccc3c2=O)cc1	.	.	-42	-13	0	.
CC(C)CN(C(=O)COC(=O)c1ccc2c(c1)NC(=O)CS2)C1CCS(=O)(=O)C1 (stereo unspecified)	-7	4	55*	-17	0	2
CN(C)c1ccc(C2C3C(=O)N(c4ccc(C(=O)O)cc4)C(=O)C3ON2c2ccccc2)cc1 (stereo unspecified)	1	5	9	76*	0	2
SMILES	PABP FP inh	eIF4H inh	PABP1 MLLE inh	ALR inh	Efflux pump mplx	SUMO HTRF inh
CC(C)CN(C(=O)c1cc(Cl)nc2ccccc12)C1CCS(=O)(=O)C1 (stereo unspecified)	.	.	-5	.	.	.
COc1cc(NS(=O)(=O)c2ccc(NC(=O)/C=C/c3cccc([N+](=O)[O-])c3)cc2)ncn1	3	8	13	89*	0	19
COc1ccc(CC(N)c2csc(Nc3cc(NCc4ccco4)ncn3)n2)cc1 (stereo unspecified)	.	.	-33	.	.	.
Cc1cc(C)nc(NS(=O)(=O)c2ccc(NC(=O)COc3ccccc3)cc2)n1	2	-2	0	99*	0	25
COc1ccc(CSc2nc(C)[nH]c2[N+](=O)[O-])cc1[N+](=O)[O-]	-6	-10	10	100*	0	-1
Cc1ccc(/C=C2\C(=N)N3N=C(CC(=O)N4CCOCC4)SC3=NC2=O)o1	14	10	-5	92*	0	-1
COc1cccc(NC(=O)CSc2ccccn2)c1	-5	-2	2	90*	0	18
